What all share (settings): Compound concentration 20.0 uM, Protein concentration 2.0 uM, Result type QC Liability
Assay [1] has as its target Tyrosine-protein kinase ABL1 (Homo sapiens) (UniProt P00519).
Assay [2] deals with Cyclin-dependent kinase 2 (Homo sapiens) (UniProt P24941).
In assay [3] the target is Casein kinase I isoform delta (Homo sapiens) (UniProt P48730).
For assay [4], the target named is Glycogen synthase kinase-3 beta (Homo sapiens) (UniProt P49841).
The target in assay [5] is Mitogen-activated protein kinase 1 (Homo sapiens) (UniProt P28482).
Chain of Mitogen-activated protein kinase 1 (Homo sapiens) (P28482 whole entry): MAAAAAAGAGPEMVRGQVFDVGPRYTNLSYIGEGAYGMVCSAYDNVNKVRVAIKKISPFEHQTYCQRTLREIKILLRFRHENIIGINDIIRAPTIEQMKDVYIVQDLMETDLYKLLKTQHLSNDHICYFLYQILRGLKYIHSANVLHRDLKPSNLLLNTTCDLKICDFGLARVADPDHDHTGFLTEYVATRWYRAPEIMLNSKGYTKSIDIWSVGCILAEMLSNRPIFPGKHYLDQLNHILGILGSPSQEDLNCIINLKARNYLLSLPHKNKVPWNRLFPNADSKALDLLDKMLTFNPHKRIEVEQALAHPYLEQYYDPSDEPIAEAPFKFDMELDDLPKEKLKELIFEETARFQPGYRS
For assay [6], the target named is T1, Aurora kinase A (Homo sapiens) (UniProt O14965).
T1 sequence (whole entry): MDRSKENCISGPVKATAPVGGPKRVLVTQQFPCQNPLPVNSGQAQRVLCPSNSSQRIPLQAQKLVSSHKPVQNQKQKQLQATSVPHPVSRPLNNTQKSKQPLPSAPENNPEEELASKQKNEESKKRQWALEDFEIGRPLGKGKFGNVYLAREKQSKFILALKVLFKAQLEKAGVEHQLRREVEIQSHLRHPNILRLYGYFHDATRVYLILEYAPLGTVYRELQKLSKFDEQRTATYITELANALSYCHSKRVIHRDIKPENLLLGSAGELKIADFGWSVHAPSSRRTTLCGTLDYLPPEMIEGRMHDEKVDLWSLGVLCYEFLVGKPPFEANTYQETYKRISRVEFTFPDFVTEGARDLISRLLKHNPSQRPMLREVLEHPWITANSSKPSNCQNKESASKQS

Data on 26 compounds can be found in ChEMBL document CHEMBL5308504, “Tm Shift (DSF) assay results for EUbOPEN Chemogenomics Library” (2023).

Chain of Glycogen synthase kinase-3 beta (Homo sapiens) (P49841 whole entry, looked up): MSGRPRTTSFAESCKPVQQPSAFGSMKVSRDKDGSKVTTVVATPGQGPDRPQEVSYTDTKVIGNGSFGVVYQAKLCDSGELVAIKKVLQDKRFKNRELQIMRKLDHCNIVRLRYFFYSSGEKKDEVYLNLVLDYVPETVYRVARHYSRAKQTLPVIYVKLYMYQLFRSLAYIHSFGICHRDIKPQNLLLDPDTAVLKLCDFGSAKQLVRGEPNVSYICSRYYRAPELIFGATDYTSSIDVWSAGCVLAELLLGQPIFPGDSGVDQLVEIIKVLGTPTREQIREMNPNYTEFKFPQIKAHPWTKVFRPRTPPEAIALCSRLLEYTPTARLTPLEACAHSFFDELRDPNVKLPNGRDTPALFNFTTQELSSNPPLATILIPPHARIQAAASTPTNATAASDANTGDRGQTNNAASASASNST
Chain of Tyrosine-protein kinase ABL1 (Homo sapiens) (P00519 whole entry): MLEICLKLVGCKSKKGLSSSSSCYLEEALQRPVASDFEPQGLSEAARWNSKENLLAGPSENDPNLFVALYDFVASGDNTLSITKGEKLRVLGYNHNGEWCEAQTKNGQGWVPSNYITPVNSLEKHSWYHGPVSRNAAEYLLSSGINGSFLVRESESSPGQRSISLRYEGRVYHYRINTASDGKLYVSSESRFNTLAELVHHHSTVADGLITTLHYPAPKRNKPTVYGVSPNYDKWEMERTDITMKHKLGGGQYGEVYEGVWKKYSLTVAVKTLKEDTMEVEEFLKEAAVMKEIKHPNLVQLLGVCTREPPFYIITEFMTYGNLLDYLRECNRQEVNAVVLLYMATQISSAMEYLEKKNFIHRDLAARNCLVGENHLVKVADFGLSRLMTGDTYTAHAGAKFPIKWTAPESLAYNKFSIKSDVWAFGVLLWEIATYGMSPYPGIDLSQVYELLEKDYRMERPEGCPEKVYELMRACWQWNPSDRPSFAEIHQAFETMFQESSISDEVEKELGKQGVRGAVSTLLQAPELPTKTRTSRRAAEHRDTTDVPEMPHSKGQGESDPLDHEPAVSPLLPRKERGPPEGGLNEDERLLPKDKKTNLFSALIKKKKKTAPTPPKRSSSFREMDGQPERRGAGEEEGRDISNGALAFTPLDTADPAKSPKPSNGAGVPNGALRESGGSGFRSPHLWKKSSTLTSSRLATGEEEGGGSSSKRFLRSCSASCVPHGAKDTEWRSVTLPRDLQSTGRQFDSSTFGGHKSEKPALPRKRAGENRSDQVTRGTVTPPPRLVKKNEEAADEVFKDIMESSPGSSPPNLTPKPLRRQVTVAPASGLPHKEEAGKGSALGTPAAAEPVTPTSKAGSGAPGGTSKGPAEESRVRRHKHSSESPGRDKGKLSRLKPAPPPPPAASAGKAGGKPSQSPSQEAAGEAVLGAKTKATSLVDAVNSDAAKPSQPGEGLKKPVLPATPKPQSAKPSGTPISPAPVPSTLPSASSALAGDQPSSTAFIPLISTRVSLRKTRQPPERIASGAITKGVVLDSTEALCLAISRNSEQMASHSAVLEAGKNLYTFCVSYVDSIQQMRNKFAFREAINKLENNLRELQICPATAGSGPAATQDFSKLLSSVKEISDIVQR
Chain of Casein kinase I isoform delta (Homo sapiens) (P48730 whole entry, looked up, canonical isoform): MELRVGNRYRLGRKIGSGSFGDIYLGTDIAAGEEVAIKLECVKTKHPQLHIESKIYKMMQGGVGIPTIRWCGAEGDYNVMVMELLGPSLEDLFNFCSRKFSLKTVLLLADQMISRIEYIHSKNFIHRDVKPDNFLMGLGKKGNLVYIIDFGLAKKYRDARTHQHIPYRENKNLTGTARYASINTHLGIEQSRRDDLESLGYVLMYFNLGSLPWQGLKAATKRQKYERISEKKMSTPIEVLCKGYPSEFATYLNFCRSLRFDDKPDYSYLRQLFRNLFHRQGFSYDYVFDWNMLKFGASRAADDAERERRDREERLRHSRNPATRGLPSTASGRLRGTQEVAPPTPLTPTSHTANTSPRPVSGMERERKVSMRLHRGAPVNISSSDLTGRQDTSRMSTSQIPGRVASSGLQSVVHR

As for `CC(=O)Nc1nc(CN2CCC[C@H](Cc3cc(C)nc(C)c3)C2)cs1`, the ΔTm in assay [1] was 0.19 °C; in assay [2] it was 0 °C; in assay [3], 0.1 °C; in assay [4] it was -0.34 °C; in assay [5], 0.5 °C; in assay [6], 0.28 °C.
Regarding `CC(F)(F)CN1C(=O)c2[nH]nc(-c3cccc4[nH]c(=O)oc34)c2C1c1ccc(Oc2cc(C(F)(F)F)cc(C(F)(F)F)c2)cc1` (stereo unspecified), the ΔTm in assay [1] is 0.76 °C; in assay [2], 0.46 °C; in assay [3] it was 4.37 °C; in assay [4], -4.17 °C; in assay [5] it was 1.19 °C; in assay [6], 0 °C.
With `C=C(F)C(=O)N1CCN(c2nc(OC[C@@H]3CCCN3C)nc3c2CCN(c2cccc4cccc(Cl)c24)C3)C[C@@H]1CC#N`, the ΔTm in assay [1] is -0.03 °C; in assay [2], 0.01 °C; in assay [3] it was 0.31 °C; in assay [4], 0.36 °C; in assay [5], 0.14 °C; in assay [6] it was -0.49 °C.
On to `COCc1c(-c2cc3cc(C)cc(OC)c3s2)c2c(N)ncnn2c1CN[C@@H]1CCNC1=O`, for which the ΔTm in assay [1] is 2.45 °C; in assay [2], 0.59 °C; in assay [3] it was 0.29 °C; in assay [4], -0.7 °C; in assay [5] it was 0.28 °C; in assay [6] it was 3.49 °C.
As for `NC(=O)c1ccccc1Nc1nc(-c2ccc(N3CCOCC3)cc2)cc2ncccc12`, the ΔTm in assay [1] turned out to be 7.91 °C; in assay [2], 1.53 °C; in assay [3], 3.01 °C; in assay [4], 2.43 °C; in assay [5], 0.67 °C; in assay [6] it was 10.1 °C.
With `Fc1cccc(-n2cnc3c(NCc4nc5c(F)c(F)ccc5[nH]4)nc(N4CCOCC4)nc32)c1`, the ΔTm in assay [1] came out at 1.99 °C; in assay [2], 0.74 °C; in assay [3], 3.88 °C; in assay [4] it was 1.83 °C; in assay [5], 0.22 °C; in assay [6], 0.74 °C.
Turning to `COc1cc2c(NC3CCN(C(C)C)CC3)nc(C3CCCCC3)nc2cc1OCCCN1CCCC1`, the ΔTm in assay [1] was 0.15 °C; in assay [2] it was 0.9 °C; in assay [3] it was 0.11 °C; in assay [4] it was -0.55 °C; in assay [5], 0.32 °C; in assay [6] it was 0.5 °C.
As to `Cc1cc2c(cc(C(=O)N[C@H](CO)c3ccc(S(=O)(=O)CC(=O)O)cc3)n2C)c(Cl)c1Cl`, the ΔTm in assay [1] was 1.12 °C; in assay [2] it was -0.15 °C; in assay [3] it was -1.41 °C; in assay [4], -0.78 °C; in assay [5], 0.62 °C; in assay [6], 3.77 °C.
On to `Cc1ccc(C(=O)Nc2cc(N3CCN(C)CC3)cc(C(F)(F)F)c2)cc1-n1cc(-c2cnn(C)c2C)nn1`, for which the ΔTm in assay [1] is 12.9 °C; in assay [2], 0.76 °C; in assay [3], 1.19 °C; in assay [4] it was -0.67 °C; in assay [5] it was 0.45 °C; in assay [6], 0.76 °C.
With `CSc1ccc(C[C@@H](C)C(=O)O)cc1Nc1nc(N2CC[C@H](N(C)C)C2)cc(C(F)F)c1C#N`, the ΔTm in assay [1] was 0.42 °C; in assay [2] it was 0.56 °C; in assay [3] it was 0.3 °C; in assay [4], 0.05 °C; in assay [5] it was 0.24 °C; in assay [6], 0.19 °C.
`NC(=O)C1CCCc2c1[nH]c1ccc(Cl)cc21` (stereo unspecified): the ΔTm in assay [1] was 0.05 °C; in assay [2], 0.79 °C; in assay [3], 0.23 °C; in assay [4] it was -0.8 °C; in assay [5], 0.44 °C; in assay [6] it was 0.7 °C.
For `CN(C)c1ncc2cc(-c3ccc(-c4ncccc4F)cc3Cl)c(=O)n(C[C@H]3OC[C@H](N)CO3)c2n1`, the shift in melting temperature (ΔTm) in assay [1] is -0.17 °C; in assay [2] it was 0.29 °C; in assay [3] it was 0.68 °C; in assay [4], -0.87 °C; in assay [5], -0.05 °C; in assay [6], -1.8 °C.
`Cn1cc(-c2ccc(-c3cncc(Cl)c3N3CCC4(CCNC4=O)CC3)cc2)cn1`: the thermal shift (ΔTm) was -0.07 °C in assay [1]; -0.46 °C in assay [2]; -0.23 °C in assay [3]; 6.99 °C in assay [4]; 0.45 °C in assay [5]; 1.26 °C in assay [6].
As to `COc1cc(C(=O)NCCOCCOCCOCC(=O)N[C@H](C(=O)N2C[C@@H](O)C[C@H]2C(=O)NCc2ccc(-c3scnc3C)cc2)C(C)(C)C)ccc1Nc1ncc(C(F)(F)F)c(Oc2cccc3c2C(=O)CC3)n1`, the ΔTm was -2.56 °C in assay [1]; -4.04 °C in assay [2]; 0.94 °C in assay [3]; 0 °C in assay [4]; 0.73 °C in assay [5]; 0.94 °C in assay [6].
Take `CC(C)(O)[C@H]1CC[C@H](Nc2ccc3ncc(-c4cccc(C(F)(F)F)c4)n3n2)CC1`: the ΔTm in assay [1] was determined as 0.38 °C; in assay [2] it was 1.53 °C; in assay [3], 3.57 °C; in assay [4], 2.41 °C; in assay [5], 0.62 °C; in assay [6], 0.74 °C.
Take `NC(=O)c1ccc(-c2nc(-c3ccc4c(c3)OCCO4)c(-c3ccccn3)[nH]2)cc1`: the ΔTm in assay [1] was 1 °C; in assay [2], -0.38 °C; in assay [3], 5.39 °C; in assay [4] it was -0.91 °C; in assay [5], 0.36 °C; in assay [6] it was -1.32 °C.
Consider `COc1cc(C(=O)NCCOCCOCCOCCC(=O)Nc2cccc3c2C(=O)N(C2CCC(=O)NC2=O)C3=O)ccc1Nc1ncc(C(F)(F)F)c(Oc2cccc3c2C(=O)CC3)n1` (stereo unspecified), for which the ΔTm in assay [1] was -0.1 °C; in assay [2], -0.45 °C; in assay [3], -2.13 °C; in assay [4], -0.22 °C; in assay [5], -2.51 °C; in assay [6] it was 0.92 °C.
`CC1CN(CC(=O)N2CC(C)(C)c3nc(CO)c(Cc4ccc(F)cc4)cc32)C(CN2CCOCC2C)CN1` (stereo unspecified): the ΔTm was 0.01 °C in assay [1]; 0.68 °C in assay [2]; 0.32 °C in assay [3]; -1.07 °C in assay [4]; 0.17 °C in assay [5]; -1.32 °C in assay [6].
Take `CC(C)(O)CNC(=O)N1C(=O)N(c2cccc(C(F)(F)F)c2)C2=C(C(=O)CC2)[C@@H]1c1ccc(C#N)cc1`: the shift in melting temperature (ΔTm) in assay [1] is 0.02 °C; in assay [2], 0.61 °C; in assay [3] it was 0.18 °C; in assay [4], -0.62 °C; in assay [5], 0.17 °C; in assay [6], -0.16 °C.
Regarding `Cn1ccc(Cn2cnc(-c3ccc(F)cc3)c2-c2ccnc3[nH]ccc23)n1`, the ΔTm is 0.71 °C in assay [1]; 0.42 °C in assay [2]; 6.32 °C in assay [3]; -0.53 °C in assay [4]; 0.21 °C in assay [5]; -0.97 °C in assay [6].
As to `CC(C)(C[C@H]1CN(S(=O)(=O)c2cccc(C(F)(F)F)c2)c2cc(-c3cc(F)cc(OC(F)F)c3)ccc2O1)C(=O)O`, the ΔTm in assay [1] was -1.5 °C; in assay [2], -2.02 °C; in assay [3] it was -2.71 °C; in assay [4], -2.26 °C; in assay [5] it was -6.9 °C; in assay [6], -3.89 °C.
As for `COc1cc(-c2cncc(-c3ccc(N4CCN(C(C)C)CC4)cc3)c2C)cc(F)c1C(N)=O`, the ΔTm in assay [1] was 1.79 °C; in assay [2] it was 0.61 °C; in assay [3], 0.92 °C; in assay [4] it was 1.06 °C; in assay [5], 0.21 °C; in assay [6] it was -0.31 °C.
Turning to `CCCN1CCC(C#N)(NC(=O)[C@H](CC(C)(C)C)NC(=O)N2CCOCC2)CC1`, the shift in melting temperature (ΔTm) is -0.4 °C in assay [1]; 1.07 °C in assay [2]; 0.1 °C in assay [3]; -0.32 °C in assay [4]; -0.1 °C in assay [5]; -0.11 °C in assay [6].
Regarding `Cn1nc(-c2ccc(C(N)=O)cc2)c2ccccc2c1=O`, the ΔTm is 0.66 °C in assay [1]; 0.13 °C in assay [2]; 0.57 °C in assay [3]; -0.19 °C in assay [4]; 0.56 °C in assay [5]; 0.43 °C in assay [6].
Turning to `c1ccc2c(-c3coc4cc(-c5ccc(N6CCNCC6)cc5)cnc34)ccnc2c1`, the ΔTm is 3.66 °C in assay [1]; -0.03 °C in assay [2]; 1.09 °C in assay [3]; -0.47 °C in assay [4]; 0 °C in assay [5]; -0.46 °C in assay [6].
As to `FC(F)(F)c1ccc(CNc2ccc(Cc3c[nH]c4ncc(Cl)cc34)cn2)cn1`, the ΔTm in assay [1] was -2.59 °C; in assay [2], 1.62 °C; in assay [3], 1.05 °C; in assay [4], -0.38 °C; in assay [5] it was 0.93 °C; in assay [6], 10.6 °C.

A word on the ΔTm: it is the change in melting temperature against a reference sample.
